From PubChem BioAssay AID1159580 (chemical genetic matrix, 2015)
About 2,000 (36%) of roughly 5,500 compounds were called active. Not shown: some 18% with an inconclusive outcome. Cut-off read from the data, not from the text of the source: active = normalized growth mostly below about 0.91 (no sharp cut-off); inconclusive = no clear call, values can overlap the other calls; inactive = mostly above about 0.92. The list shows a part of the results.

Assay: chemical genetic growth profiling, strain panel (AID 1159580);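 note: tested at 20 µM; growth read once vehicle control cultures reached saturation at 30 °C; 1 = growth at the plate median or of vehicle wells; lower values mean less growth of the strain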
Details: S. cerevisiae deletion strains, growth OD

Measured: normalized growth

NNCc1ccccc1
inactive: locus YAL021C, strain ccr4, hits give low values 0.993 | locus YAL026C, strain drs2, hits give low values 0.986 | locus YAL030W, strain snc1, hits give low values 0.979 | locus YBL061C, strain skt5, hits give low values 0.983 | locus YBR009C, strain hhf1, hits give low values 1 | locus YBR023C, strain chs3, hits give low values 0.982 | locus YBR171W, strain sec66, hits give low values 0.97 | locus YBR231C, strain swc5, hits give low values 1.01 | locus YBR279W, strain paf1, hits give low values 0.982 | locus YCL011C, strain gbp2, hits give low values 0.99 | locus YCL016C, strain dcc1, hits give low values 0.982 | locus YCL069W, strain vba3, hits give low values 0.993 | locus YCR088W, strain abp1, hits give low values 0.974 | locus YDL005C, strain med2, hits give low values 0.992 | locus YDL040C, strain nat1, hits give low values 0.971 | locus YDR001C, strain nth1, hits give low values 0.989 | locus YDR069C, strain doa4, hits give low values 0.976 | locus YDR137W, strain rgp1, hits give low values 0.96 | locus YDR159W, strain sac3, hits give low values 0.983 | locus YDR195W, strain ref2 1.02 | locus YDR297W, strain sur2, hits give low values 0.989 | locus YDR334W, strain swr1, hits give low values 0.99 | locus YDR335W, strain msn5, hits give low values 1 | locus YDR392W, strain spt3, hits give low values 1 | locus YEL003W, strain gim4, hits give low values 0.996 | locus YEL037C, strain rad23, hits give low values 0.991 | locus YEL061C, strain CIN8 (second series), hits give low values 0.978 | locus YER015W, strain faa2, hits give low values 0.999 | locus YER016W, strain bim1, hits give low values 0.998 | locus YER111C, strain swi4, hits give low values 0.988 | locus YER155C, strain BEM2 (second series), hits give low values 0.989 | locus YFR010W, strain ubp6, hits give low values 0.989 | locus YGL167C, strain pmr1, hits give low values 0.989 | locus YGL173C, strain kem1, hits give low values 0.961 | locus YGL227W, strain vid30, hits give low values 0.994 | locus YGL240W, strain doc1, hits give low values 0.98 | locus YGL253W, strain hxk2, hits give low values 0.993 | locus YHR013C, strain ard1, hits give low values 1.03 | locus YHR027C, strain rpn1, hits give low values 0.997 | locus YHR142W, strain chs7, hits give low values 0.985 | locus YJL092W, strain hpr5, hits give low values 0.993 | locus YJL095W, strain BCK1 (second series), hits give low values 0.986 | locus YJL115W, strain asf1, hits give low values 0.987 | locus YJL129C, strain trk1, hits give low values 0.978 | locus YJL154C, strain vps35, hits give low values 0.986 | locus YJL164C, strain tpk1, hits give low values 0.98 | locus YJL166W, strain qcr8, hits give low values 0.997 | locus YJL187C, strain SWE1, hits give low values 0.987 | locus YKL160W, strain elf1, hits give low values 0.988 | locus YKR026C, strain gcn3, hits give low values 0.974 | locus YKR091W, strain srl3, hits give low values 0.985 | locus YLL001W, strain dnm1, hits give low values 0.983 | locus YLL026W, hits give low values 1 | locus YLL041C, strain sdh2, hits give low values 0.992 | locus YLR027C, strain aat2, hits give low values 0.991 | locus YLR221C, strain rsa3, hits give low values 0.978 | locus YLR258W, strain gsy2, hits give low values 0.987 | locus YLR262C, strain YPT6 (second series), hits give low values 0.906 | locus YLR320W, strain mms22, hits give low values 0.993 | locus YLR342W, strain FKS1, hits give low values 0.981 | locus YLR357W, strain rsc2, hits give low values 0.967 | locus YLR370C, strain arc18, hits give low values 0.983 | locus YLR384C, strain iki3, hits give low values 0.992 | locus YML120C, strain ndi1, hits give low values 0.979 | locus YMR058W, strain fet3, hits give low values 0.996 | locus YMR125W, strain sto1, hits give low values 0.986 | locus YMR129W, hits give low values 0.99 | locus YMR205C, strain PFK2, hits give low values 0.976 | locus YMR231W, strain pep5, hits give low values 0.994 | locus YNL071W, strain lat1, hits give low values 1.01 | locus YNL209W, strain ssb2, hits give low values 0.989 | locus YNL248C, strain rpa49, hits give low values 0.993 | locus YNL322C, strain KRE1 (second series), hits give low values 0.992 | locus YNR049C, strain mso1, hits give low values 0.99 | locus YOR001W, strain rrp6, hits give low values 0.994 | locus YOR070C, strain gyp1, hits give low values 0.989 | locus YOR080W, strain dia2, hits give low values 0.983 | locus YOR083W, strain WHI5, hits give low values 0.987 | locus YOR106W, strain vam3, hits give low values 0.963 | locus YOR265W, strain rbl2, hits give low values 1 | locus YOR270C, strain vph1, hits give low values 0.979 | locus YOR290C, strain snf2, hits give low values 0.987 | locus YPL051W, strain arl3, hits give low values 0.969 | locus YPL078C, strain atp4, hits give low values 0.997 | locus YPL106C, strain sse1, hits give low values 0.963 | locus YPL240C, strain hsp82, hits give low values 1
